From PubChem BioAssay (NCI)
About 83,000 compounds went through this panel and 20% of them were active in at least one assay; those are over-represented in the sample as a whole.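 Percent growth is the endpoint: 0 to 100 indicates growth inhibition (40 means 60% inhibition), 0 means no net growth, and negative values indicate cell death.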 Calls of active or inactive are those of the source. The calls were made as follows: active = growth percent below 10; inactive = the rest.

Experiments:
Assay in all cases: NCI-60 one-dose screen, 48 h (100 = growth as untreated, 0 = no growth, -100 = all killed)
SR leukemia = conditions: 10 µM unless noted
RPMI-8226 leukemia = system: RPMI-8226 leukemia
OVCAR-8 ovarian = system: OVCAR-8 ovarian
OVCAR-5 ovarian = system: OVCAR-5 ovarian
OVCAR-4 ovarian = system: OVCAR-4 ovarian
SK-OV-3 ovarian = system: SK-OV-3 ovarian
IGROV1 ovarian = system: IGROV1 ovarian
HS 578T breast = system: HS 578T breast
NCI/ADR-RES ovarian = system: NCI/ADR-RES ovarian
T-47D breast = system: T-47D breast
BT-549 breast = system: BT-549 breast
MDA-MB-435 melanoma = system: MDA-MB-435 melanoma
SW-620 colon = system: SW-620 colon
MCF7 breast = system: MCF7 breast
HCT-116 colon = system: HCT-116 colon
HCC-2998 colon = system: HCC-2998 colon
KM12 colon = conditions: 10 µM unless noted
MDA-MB-468 breast = system: MDA-MB-468 breast
OVCAR-3 ovarian = conditions: 10 µM unless noted

Measured: growth

COC(=O)c1cc(C(=O)C(C)(C)C)n2c3ccccc3c3ccccc3c12
inactive: SR leukemia 69.7% | RPMI-8226 leukemia; 10 µM unless noted 70.2% | OVCAR-8 ovarian; 10 µM unless noted 98.6% | OVCAR-5 ovarian; 10 µM unless noted 98.6% | OVCAR-4 ovarian; 10 µM unless noted 85.9% | SK-OV-3 ovarian; 10 µM unless noted 109% | IGROV1 ovarian; 10 µM unless noted 86.2% | HS 578T breast; 10 µM unless noted 99.3% | NCI/ADR-RES ovarian; 10 µM unless noted 89.3% | T-47D breast; 10 µM unless noted 47.1% | BT-549 breast; 10 µM unless noted 111% | MDA-MB-435 melanoma; 10 µM unless noted 105% | SW-620 colon; 10 µM unless noted 101% | MCF7 breast; 10 µM unless noted 86.2% | HCT-116 colon; 10 µM unless noted 88.4% | HCC-2998 colon; 10 µM unless noted 124% | KM12 colon 79.5% | MDA-MB-468 breast; 10 µM unless noted 88.3%

COc1ccc2c(c1)C(Sc1ccc(Cl)cc1)c1c(nc(N)c(C#N)c1N)O2 (centres undefined)
inactive: RPMI-8226 leukemia; 10 µM unless noted 29.4% | OVCAR-8 ovarian; 10 µM unless noted 73.6% | OVCAR-5 ovarian; 10 µM unless noted 108% | OVCAR-4 ovarian; 10 µM unless noted 73.5% | SK-OV-3 ovarian; 10 µM unless noted 107% | IGROV1 ovarian; 10 µM unless noted 25.9% | OVCAR-3 ovarian 93.2% | HS 578T breast; 10 µM unless noted 45.8% | NCI/ADR-RES ovarian; 10 µM unless noted 73.6% | T-47D breast; 10 µM unless noted 55% | BT-549 breast; 10 µM unless noted 12.4% | MDA-MB-435 melanoma; 10 µM unless noted 75.8% | SW-620 colon; 10 µM unless noted 58.1% | MCF7 breast; 10 µM unless noted 26.7% | HCT-116 colon; 10 µM unless noted 48% | HCC-2998 colon; 10 µM unless noted 94.2% | KM12 colon 47%

O=C(NNC(=S)NCCc1ccccc1)c1ccc(OCc2nc3ccc(Cl)cc3[nH]2)cc1
inactive: RPMI-8226 leukemia; 10 µM unless noted 49.1% | OVCAR-8 ovarian; 10 µM unless noted 86.2% | OVCAR-5 ovarian; 10 µM unless noted 113% | OVCAR-4 ovarian; 10 µM unless noted 49.7% | SK-OV-3 ovarian; 10 µM unless noted 102% | IGROV1 ovarian; 10 µM unless noted 80.3% | OVCAR-3 ovarian 68.2% | HS 578T breast; 10 µM unless noted 81.2% | NCI/ADR-RES ovarian; 10 µM unless noted 93.9% | T-47D breast; 10 µM unless noted 39.4% | BT-549 breast; 10 µM unless noted 61.5% | MDA-MB-435 melanoma; 10 µM unless noted 84.3% | SW-620 colon; 10 µM unless noted 129% | MCF7 breast; 10 µM unless noted 34.2% | HCT-116 colon; 10 µM unless noted 64.3% | HCC-2998 colon; 10 µM unless noted 104% | KM12 colon 63% | MDA-MB-468 breast; 10 µM unless noted 61.4%

Cc1cn(-c2cc(NC(=O)c3ccc(C)c(-n4cc(-c5cnc6cccnn56)nn4)c3)cc(C(F)(F)F)c2)cn1
inactive: SR leukemia 23.2% | RPMI-8226 leukemia; 10 µM unless noted 53.9% | OVCAR-8 ovarian; 10 µM unless noted 92.4% | OVCAR-5 ovarian; 10 µM unless noted 58.3% | OVCAR-4 ovarian; 10 µM unless noted 100% | SK-OV-3 ovarian; 10 µM unless noted 124% | IGROV1 ovarian; 10 µM unless noted 88.7% | HS 578T breast; 10 µM unless noted 108% | NCI/ADR-RES ovarian; 10 µM unless noted 94.5% | BT-549 breast; 10 µM unless noted 158% | MDA-MB-435 melanoma; 10 µM unless noted 57.7% | SW-620 colon; 10 µM unless noted 84.9% | MCF7 breast; 10 µM unless noted 98.6% | HCT-116 colon; 10 µM unless noted 53.2% | HCC-2998 colon; 10 µM unless noted 82.2% | MDA-MB-468 breast; 10 µM unless noted 99.1%

CC1=C(C(=O)Nc2ccccc2)C(c2cccc(Cl)c2Cl)n2c(nc3ccccc32)N1 (centres undefined)
inactive: RPMI-8226 leukemia; 10 µM unless noted 37% | OVCAR-8 ovarian; 10 µM unless noted 66.6% | OVCAR-5 ovarian; 10 µM unless noted 82.8% | OVCAR-4 ovarian; 10 µM unless noted 49.4% | SK-OV-3 ovarian; 10 µM unless noted 84.3% | IGROV1 ovarian; 10 µM unless noted 54.9% | OVCAR-3 ovarian 42.2% | HS 578T breast; 10 µM unless noted 66% | NCI/ADR-RES ovarian; 10 µM unless noted 46.3% | T-47D breast; 10 µM unless noted 67.4% | BT-549 breast; 10 µM unless noted 71% | MDA-MB-435 melanoma; 10 µM unless noted 26.5% | SW-620 colon; 10 µM unless noted 56.5% | MCF7 breast; 10 µM unless noted 24.6% | HCT-116 colon; 10 µM unless noted 29.6% | HCC-2998 colon; 10 µM unless noted 25.6% | KM12 colon 32.9%
active: MDA-MB-468 breast; 10 µM unless noted -32.2%

CC/C(=C(\c1ccc(O)cc1)c1ccc(OCCNC)cc1)c1ccccc1
inactive: RPMI-8226 leukemia; 1 µM 100% | RPMI-8226 leukemia; 10 µM 86.1% | OVCAR-8 ovarian; 1 µM 104% | OVCAR-8 ovarian; 10 µM 97.3% | OVCAR-5 ovarian; 1 µM 97.8% | OVCAR-5 ovarian; 10 µM 106% | OVCAR-4 ovarian; 1 µM 111% | OVCAR-4 ovarian; 10 µM 88.7% | SK-OV-3 ovarian; 1 µM 84.4% | SK-OV-3 ovarian; 10 µM 92.7% | IGROV1 ovarian; 1 µM 101% | IGROV1 ovarian; 10 µM 96.9% | HS 578T breast; 1 µM 94.8% | HS 578T breast; 10 µM 80.5% | NCI/ADR-RES ovarian; 1 µM 103% | NCI/ADR-RES ovarian; 10 µM 91.1% | T-47D breast; 1 µM 59.6% | T-47D breast; 10 µM 44.8% | BT-549 breast; 1 µM 91.4% | BT-549 breast; 10 µM 74.4% | MDA-MB-435 melanoma; 1 µM 104% | MDA-MB-435 melanoma; 10 µM 74.5% | SW-620 colon; 1 µM 107% | SW-620 colon; 10 µM 89.9% | MCF7 breast; 1 µM 24.9% | MCF7 breast; 10 µM 25.8% | HCT-116 colon; 1 µM 93.2% | HCT-116 colon; 10 µM 62.4% | HCC-2998 colon; 1 µM 106% | HCC-2998 colon; 10 µM 56.7% | MDA-MB-468 breast; 1 µM 95.6% | MDA-MB-468 breast; 10 µM 72.4%

COc1ccc2c(c1)c(-c1cc(N)n3nc(-c4c[nH]c5ccccc45)cc3n1)cn2C
active: SR leukemia 6.54% | RPMI-8226 leukemia; 10 µM unless noted -9.07% | OVCAR-8 ovarian; 10 µM unless noted -74.7% | OVCAR-5 ovarian; 10 µM unless noted -69.7% | OVCAR-4 ovarian; 10 µM unless noted -29.8% | SK-OV-3 ovarian; 10 µM unless noted -55.6% | IGROV1 ovarian; 10 µM unless noted -62.4% | HS 578T breast; 10 µM unless noted -17.9% | NCI/ADR-RES ovarian; 10 µM unless noted -43.3% | T-47D breast; 10 µM unless noted -63.5% | MDA-MB-435 melanoma; 10 µM unless noted -74% | SW-620 colon; 10 µM unless noted -89.5% | MCF7 breast; 10 µM unless noted -72% | HCT-116 colon; 10 µM unless noted -85.9% | HCC-2998 colon; 10 µM unless noted -80.6% | KM12 colon -74.8% | MDA-MB-468 breast; 10 µM unless noted -73.8%

Cc1ccc(NC(=O)N/N=C/c2c[nH]c3ccccc23)c(C)c1
active: RPMI-8226 leukemia; 10 µM unless noted 9.67% | OVCAR-8 ovarian; 10 µM unless noted -23.7% | OVCAR-3 ovarian -33.2% | NCI/ADR-RES ovarian; 10 µM unless noted 3.88% | MDA-MB-435 melanoma; 10 µM unless noted -14.3% | MCF7 breast; 10 µM unless noted 7.55% | HCT-116 colon; 10 µM unless noted -15.3% | HCC-2998 colon; 10 µM unless noted -11.2% | KM12 colon -25.5% | MDA-MB-468 breast; 10 µM unless noted 3.12%
inactive: OVCAR-5 ovarian; 10 µM unless noted 15.5% | OVCAR-4 ovarian; 10 µM unless noted 47.3% | SK-OV-3 ovarian; 10 µM unless noted 21.8% | IGROV1 ovarian; 10 µM unless noted 22.3% | HS 578T breast; 10 µM unless noted 20.4% | T-47D breast; 10 µM unless noted 46.7% | BT-549 breast; 10 µM unless noted 17.2% | SW-620 colon; 10 µM unless noted 24.8%
